# From PubChem BioAssay AID2283112 (EPA ToxCast)
# Results filed as inconclusive are left out. Calls of active or inactive are those of the source. How the source made its calls: active means hit-call score of the fitted dose curve at least 0.9, where 1 is the maximum; inconclusive means response in the unintended direction; inactive means score below 0.9.
# Molecular target: rat CYP1A1, Cyp1a1 (gene 24296) (UniProt P00185)
# Assay: NVS_ADME_rCYP1A1: NovaScreen (NVS) CYP450-related Enzyme Activity (ADME) Assay for rat CYP1A1
# Description: NVS_ADME_rCYP1A1 is a biochemical, single-readout assay that uses extracted gene-proteins from baculovirus-insect cells in a cell-free assay. Measurements were taken 1 hour after chemical dosing in a 96-well plate.NVS_ADME_rCYP1A1 is one of one assay component(s) measured or calculated from the NVS_ADME_rCYP1A1 assay. It is designed to make measurements of enzyme activity, a form of enzyme reporter, as detected with fluorescence intensity signals by Fluorescence technology.Data from the assay component NVS_ADME_rCYP1A1 was analyzed into 1 assay endpoint. This assay endpoint, NVS_ADME_rCYP1A1, was analyzed in the positive analysis fitting direction relative to Acetonitrile as the negative control and baseline of activity. Using a type of enzyme reporter, loss-of-signal activity can be used to understand changes in the enzymatic activity as they relate to the gene Cyp1a1. Furthermore, this assay endpoint can be referred to as a primary readout, because this assay has produced multiple assay endpoints where this one serves a enzymatic activity function. To generalize the intended target to other relatable targets, this assay endpoint is annotated to the cyp intended target family, where the subfamily is xenobiotic metabolism. […]
# Sequence of rat CYP1A1, Cyp1a1 (gene 24296) (P00185 whole entry, looked up): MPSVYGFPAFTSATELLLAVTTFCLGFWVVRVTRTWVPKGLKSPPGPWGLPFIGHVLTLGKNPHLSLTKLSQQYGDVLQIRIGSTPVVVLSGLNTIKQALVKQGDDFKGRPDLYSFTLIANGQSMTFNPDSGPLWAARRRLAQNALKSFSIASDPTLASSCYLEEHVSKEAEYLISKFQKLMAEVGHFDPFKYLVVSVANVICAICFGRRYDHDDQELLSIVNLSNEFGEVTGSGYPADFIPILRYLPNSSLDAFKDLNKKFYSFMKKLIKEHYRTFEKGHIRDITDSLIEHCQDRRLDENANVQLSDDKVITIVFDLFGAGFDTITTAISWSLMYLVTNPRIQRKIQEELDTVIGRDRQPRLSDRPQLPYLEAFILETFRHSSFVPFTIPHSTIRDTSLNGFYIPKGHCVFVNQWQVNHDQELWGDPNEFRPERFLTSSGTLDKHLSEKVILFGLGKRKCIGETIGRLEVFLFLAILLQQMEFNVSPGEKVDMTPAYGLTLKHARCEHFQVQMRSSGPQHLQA
smiles,measurement,value
C=CCOC(Cn1ccnc1)c1ccc(Cl)cc1Cl (stereo unspecified),AC50,7.73 µM (active)
